This is an account of results in PubChem BioAssay (NCATS).

In assay [1] the target is Calcium and integrin-binding protein 1 (Homo sapiens) (UniProt Q99828). Nature of the assay: Validation qHTS for Identification of Calcium Integrin Binding protein 1 (CIB1) Competitor (AID 1508618). Further: on the % scale 0 is the no-effect control and ±100 the full control effect. A digest of the protocol:
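CIB1-GST (1 uM final) incubated 15 min at room temperature with compounds (up to 114 uM), then FITC-labelled alphaIIb peptide (100 nM) added. FP read (Ex 480/Em 540) after 15 min, pH 7.4 buffer containing 5 mM CaCl2.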
For orientation: In qHTS, concentration-response curves come from the screen itself.

Assay [2] shares this target. The assay is described as follows: Primary qHTS for Identification of Calcium Integrin Binding Protein 1 (CIB1) Competitor (AID 1508620). Further: top concentration of the series differs between compounds; on the % scale 0 is the no-effect control and ±100 the full control effect. A digest of the protocol: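 CIB1-GST (1 uM final) and compound incubated 15 min at room temperature before adding FITC-alphaIIb peptide tracer (100 nM final). Competition for binding read by fluorescence polarization (ex 480, em 540) after another 15 min at room temperature.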

Assay [3] in a line: Primary qHTS for small molecule stabilizers of the endoplasmic reticulum resident proteome: Secreted ER Calcium Modulated Protein (SERCaMP) assay (AID 1508630). Further: on the % scale 0 is the no-effect control and ±100 the full control effect. The procedure, abridged: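 The SH-SY5Y reporter protocol was run at 3 concentrations up to 38.3 uM (primary) or 11 concentrations (follow-up): 16 h compound, 100 nM thapsigargin for 4 h, then extracellular luciferase luminescence.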

Assay [4] can be described thus: A High-Content qHTS Against Drug Library for the Identification of Small Molecules that Inhibit DYT1 Early Onset Primary Dystonia-Associated Cell Pathology (AID 1645839; calls by dose curve; further: series mostly up to about 46 µM). A digest of the protocol:
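High-content imaging quantified EGFP-TorsinA mislocalization in HEK293-derived cells inducibly expressing DYT1 mutant torsinA, after 48 h exposure to compound given together with tetracycline induction. Cell count served as a toxicity channel alongside %pathology.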

Assay [5] addresses Cytochrome P450 2D6 (Homo sapiens) (UniProt P10635). The assay is described as follows: Cytochrome P450 family 2 subfamily D member 6 (CYP2D6) small molecule antagonists: luciferase biochemical (cell-free) qHTS assay (AID 1645840; active means well fitted curve in the direction sought with a large enough effect in the repeat runs; an effect the other way counts as inactive or inconclusive; further: nearly all actives have a fitted effect of over 55% in size; further: potency means the concentration at half of the fitted maximal effect). The procedure, abridged: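 P450-Glo CYP2D6 system: proluciferin substrate converted by enzyme to luciferin, read by luminescence proportional to activity. Enzyme-substrate mix with compound 10 min at room temperature, then NADPH regeneration 1 h before detection reagent.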

For assay [6], the target named is Cytochrome P450 2C9 (Homo sapiens) (UniProt P11712). The assay is described as follows: Cytochrome P450 family 2 subfamily C member 9 (CYP2C9) small molecule antagonists: luciferase biochemical (cell-free) qHTS assay (AID 1645842; active means well fitted curve in the direction sought with a large enough effect in the repeat runs; an effect the other way counts as inactive or inconclusive; further: nearly all actives have a fitted effect of over 55% in size; further: potency means the concentration at half of the fitted maximal effect). A digest of the protocol:
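P450-Glo CYP2C9 system: proluciferin substrate with enzyme in mix containing 0.4% BSA, 10 min at room temperature, then NADPH regeneration solution added and incubated 1 h at 37C. Detection reagent stopped reaction; luminescence read after 20 min as RLU.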

The target in assay [7] is Papain (Carica papaya) (UniProt P00784). Nature of the assay: Primary qHTS assay for inhibitors of the protease papain (AID 1645873).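 Further: papain turnover of Z-FR-AMC read as the AMC fluorescence gain over 10 min; series mostly up to about 50 µM; on the % scale 0 is the no-effect control and ±100 the full control effect.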
Papain (Carica papaya), sequence (P00784 whole entry, looked up): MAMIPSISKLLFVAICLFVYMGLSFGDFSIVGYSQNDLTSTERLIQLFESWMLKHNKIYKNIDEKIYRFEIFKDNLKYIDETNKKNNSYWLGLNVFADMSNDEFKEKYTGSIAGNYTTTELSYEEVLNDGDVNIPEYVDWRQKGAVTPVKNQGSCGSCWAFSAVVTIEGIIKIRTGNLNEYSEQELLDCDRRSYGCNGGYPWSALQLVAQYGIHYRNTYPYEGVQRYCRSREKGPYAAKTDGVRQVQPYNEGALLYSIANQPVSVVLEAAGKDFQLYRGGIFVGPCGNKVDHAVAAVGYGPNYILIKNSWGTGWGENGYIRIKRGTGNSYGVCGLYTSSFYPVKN
Assay [8] is described as follows: Counterscreen qHTS for small molecule stabilizers of the endoplasmic reticulum resident proteome: GLuc-NoTag assay (AID 1508627).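 Further: SH-SY5Y cells given compound then 100 nM thapsigargin to empty ER calcium; series mostly up to about 76 µM; 0% = thapsigargin alone and -100% = DMSO vehicle control.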 The procedure, abridged:
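Counterscreen line: SH-SY5Y-GLuc-NoTag cells, treated with compound 19 hr before a 4 hr, 100 nM thapsigargin calcium depletion. Secreted Gaussia luciferase in the medium was measured by luminescence after coelenterazine was added (0.07x final), with cells unlysed.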
(In general: The purpose of a counterscreen is to sort out artefacts and off-target activity.)

Assay [9] can be described thus: Primary qHTS for inhibitors of nuclear receptor binding SET domain protein 2 (NSD2) in an isogenic RCH-ACV NSD2 p.E1099K mutant (9B) (AID 1645876). Further: nearly all actives have a fitted effect of over 70% in size. Further: potency means the concentration at half of the fitted maximal effect.
A short description of assay [10]: Primary qHTS for inhibitors of nuclear receptor binding SET domain protein 2 (NSD2) in an RCH-ACV wild type WT cells (2C) (AID 1645877). Further: nearly all actives have a fitted effect of over 70% in size. Further: potency means the concentration at half of the fitted maximal effect.
Assay [11] can be described thus: Cell Viability qHTS for small molecule stabilizers of the endoplasmic reticulum resident proteome (AID 1508629). The note with it: cell viability counter-screen, 100 nM thapsigargin for final 4 h.
Assay [12] deals with Calcium and integrin-binding protein 1 (Homo sapiens) (UniProt Q99828). The assay is described as follows: Confirmatory qHTS for Identification of Calcium Integrin Binding Protein 1 (CIB1) Competitor (AID 1508617). Further: on the % scale 0 is the no-effect control and ±100 the full control effect; nearly all actives have a fitted effect of over 65% in size. A digest of the protocol: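 Compounds at up to 114 uM final met 1 uM GST-tagged CIB1 for 15 min at room temperature (HEPES pH 7.4, 5 mM CaCl2). FITC-labelled alphaIIb peptide, 100 nM, added; polarization read after 15 min more.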
Calcium and integrin-binding protein 1 (Homo sapiens), sequence (Q99828 whole entry, looked up): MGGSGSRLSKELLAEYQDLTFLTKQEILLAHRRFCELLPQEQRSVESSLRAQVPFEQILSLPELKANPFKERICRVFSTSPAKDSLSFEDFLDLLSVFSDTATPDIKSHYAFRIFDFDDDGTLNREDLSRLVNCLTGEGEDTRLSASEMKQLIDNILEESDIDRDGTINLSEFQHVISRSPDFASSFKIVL

Assay [13] addresses Cytochrome P450 3A4 (Homo sapiens) (UniProt P08684). The assay is described as follows: Cytochrome P450 family 3 subfamily A member 4 (CYP3A4) small molecule antagonists: luciferase qHTS assay (AID 1645841; active means well fitted curve in the direction sought with a large enough effect in the repeat runs; an effect the other way counts as inactive or inconclusive; further: nearly all actives have a fitted effect of over 45% in size). The procedure, abridged:
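Luminescent CYP3A4 activity readout: compounds plus enzyme-substrate mix 10 min at room temperature, reaction started with NADPH regenerating system for 1 h, stopped with detection reagent, read after 20 min. Ketoconazole served as control.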

Assay [14] is described as follows: Confirmatory qHTS for small molecule stabilizers of the endoplasmic reticulum resident proteome: Secreted ER Calcium Modulated Protein (SERCaMP) assay (AID 1508628). Further: potency means the concentration at half of the fitted maximal effect; nearly all actives have a fitted effect of over 40% in size. A digest of the protocol:
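GLuc-SERCaMP-expressing SH-SY5Y cells, pretreated 16 h with compound, are challenged with thapsigargin to empty ER calcium stores; after 4 h, coelenterazine is added directly to the medium and luminescence is imaged.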

SMILES strings stand for the structures. Results filed as inconclusive are left out. A number with no mark means an inactive call. Activity calls are given as the source filed them. Unless noted, the call rests on the fitted dose curve; in most records, active means well fitted curve in the direction sought with a large enough effect; inconclusive means small, poorly fitted or top-dose-only effect, or another doubt; inactive means no such curve, though single readings can be large; an effect the other way counts as inactive or inconclusive.

Cytochrome P450 3A4 (Homo sapiens), sequence (P08684 whole entry, looked up): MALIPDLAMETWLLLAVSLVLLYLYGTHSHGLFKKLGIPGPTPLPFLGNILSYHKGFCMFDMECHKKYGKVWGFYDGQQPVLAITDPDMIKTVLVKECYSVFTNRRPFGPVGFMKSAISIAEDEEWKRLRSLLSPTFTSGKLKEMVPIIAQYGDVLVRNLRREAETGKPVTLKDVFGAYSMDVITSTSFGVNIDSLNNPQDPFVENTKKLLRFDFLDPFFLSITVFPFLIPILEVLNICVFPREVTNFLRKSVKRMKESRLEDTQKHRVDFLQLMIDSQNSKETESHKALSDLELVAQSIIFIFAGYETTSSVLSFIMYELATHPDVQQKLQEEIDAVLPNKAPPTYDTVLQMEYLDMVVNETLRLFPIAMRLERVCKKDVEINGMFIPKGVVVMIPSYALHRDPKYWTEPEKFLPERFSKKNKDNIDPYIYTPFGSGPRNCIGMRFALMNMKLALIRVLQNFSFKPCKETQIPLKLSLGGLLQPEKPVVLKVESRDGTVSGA
Cytochrome P450 2C9 (Homo sapiens), sequence (P11712 whole entry, looked up): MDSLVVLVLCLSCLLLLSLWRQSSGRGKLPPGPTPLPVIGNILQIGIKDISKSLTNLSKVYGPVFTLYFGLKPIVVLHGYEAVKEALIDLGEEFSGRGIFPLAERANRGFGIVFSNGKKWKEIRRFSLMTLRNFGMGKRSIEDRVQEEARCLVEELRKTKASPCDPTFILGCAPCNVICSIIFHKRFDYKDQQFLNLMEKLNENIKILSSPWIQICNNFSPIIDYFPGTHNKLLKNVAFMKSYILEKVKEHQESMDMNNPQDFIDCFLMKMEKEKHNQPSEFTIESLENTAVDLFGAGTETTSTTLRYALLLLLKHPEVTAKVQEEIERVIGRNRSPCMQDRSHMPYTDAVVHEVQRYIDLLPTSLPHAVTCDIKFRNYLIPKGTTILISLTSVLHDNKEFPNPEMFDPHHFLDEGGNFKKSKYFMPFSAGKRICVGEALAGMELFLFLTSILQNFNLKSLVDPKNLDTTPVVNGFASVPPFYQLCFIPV
Cytochrome P450 2D6 (Homo sapiens), sequence (P10635 whole entry, looked up): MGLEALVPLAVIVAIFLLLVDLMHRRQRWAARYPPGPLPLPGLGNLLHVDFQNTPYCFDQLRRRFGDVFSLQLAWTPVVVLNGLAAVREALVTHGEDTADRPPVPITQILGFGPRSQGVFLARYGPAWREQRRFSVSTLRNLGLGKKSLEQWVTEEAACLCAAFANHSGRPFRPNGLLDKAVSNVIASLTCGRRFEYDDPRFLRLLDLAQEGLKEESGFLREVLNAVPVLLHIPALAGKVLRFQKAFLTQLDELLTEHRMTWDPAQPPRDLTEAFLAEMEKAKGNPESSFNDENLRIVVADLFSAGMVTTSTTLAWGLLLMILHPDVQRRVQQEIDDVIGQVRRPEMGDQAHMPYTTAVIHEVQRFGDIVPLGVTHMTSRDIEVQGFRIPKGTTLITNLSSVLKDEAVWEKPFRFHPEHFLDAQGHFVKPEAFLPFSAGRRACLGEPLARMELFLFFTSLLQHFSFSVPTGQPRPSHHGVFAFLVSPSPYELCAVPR

In the case of `NC1=NCC2c3ccccc3Cc3ccccc3N12` (stereo unspecified), the result in assay [1] was inactive. Moreover, the Potency result in assay [2], in assay [3], in [4], in assay [6] and in [7] was “inactive” in each case. Besides, the Potency in assay [5] was 1.55 µM (active).
For the compound `CC1=C(C)C(=O)C(CCCCC#CCCCC#CCO)=C(C)C1=O`, the outcome in assay [1] was inactive. The Potency result in assay [2], in assay [8], in assay [4] and in assay [7] was “inactive” each time. The Potency in assay [5] was 4.9 µM (active); in assay [6] it was 3.09 µM (active); in [9], 18.8 µM (active); in assay [10], 10.6 µM (active).
In the case of `CN(C)CCCN1c2ccccc2Sc2ccccc21`, the outcome in assay [1] was inactive. The Potency result in assay [2] and in assay [7] was “inactive” throughout. In addition, in assay [11], the max response is -13.5%.
Consider `NC(=O)c1ncn([C@@H]2O[C@H](CO)[C@@H](O)[C@H]2O)c1O`, for which the result in assay [12] and in assay [1] was inactive. Also, the Potency entry in [3], in assay [4], in [5], in [6], in [7] and in assay [9] was “inactive” in each case. Further, in assay [10], the Potency result is “inactive”.
In the case of `CC(=O)Nc1nnc(S(N)(=O)=O)s1`, the outcome in [1] and in assay [13] was inactive. Further, the Potency entry in assay [2], in assay [3], in [4], in assay [5], in assay [6] and in [7] was “inactive” each time. The Potency entry in assay [9] was “inactive”.
For the compound `Nc1c2c(nc3ccccc13)CCCC2O` (stereo unspecified), in [1], the result was inactive. The Potency result in assay [2], in [3], in [4], in assay [6], in assay [7] and in assay [9] was “inactive” in each case. In addition, the Potency in assay [5] was 15.5 µM (active).
With `NC(N)=N/N=C/c1c(Cl)cccc1Cl`, in assay [1], the result was inactive. Further, the Potency result in assay [2], in [3], in assay [4], in assay [6] and in [7] was “inactive” each time. Further, the Potency in assay [5] was 9.77 µM (active).
As for `CC(C(=O)O)c1ccc(CC2CCCC2=O)cc1` (stereo unspecified), the result in [1] and in [13] was inactive. The Potency entry in [2], in assay [3], in [4], in assay [5], in [6] and in [7] was “inactive” throughout. In addition, in assay [9], the Potency entry is “inactive”.
Take `c1cc(CN2CCCCC2)cc(OCCCNc2nc3ccccc3s2)c1`: the result in assay [1] was inactive. Moreover, the Potency entry in assay [2], in assay [8], in assay [6] and in [7] was “inactive” each time. Also, the Potency is 12.6 µM (active) in assay [14] and 1.74 µM (active) in assay [5]. Also, the max response in assay [11] is -7.44%.
Regarding `CN(C)C/C=C(/c1ccc(Br)cc1)c1cccnc1`, the result in assay [1] was inactive. The Potency entry in [2], in assay [8], in assay [6], in assay [7] and in [9] was “inactive” each time. The max response in [11] is 4.56%.
`COc1ccc2c(c1OC)C(=O)O[C@@H]2[C@H]1c2c(cc3c(c2OC)OCO3)CCN1C`: the result in assay [1] was inactive. In addition, the Potency entry in [2], in [3], in [4] and in assay [7] was “inactive” throughout. Also, the results for the Potency in assay [5] and in [6] were 4.9 µM (active) and 0.11 µM (active), respectively.
On to `CN(C)[C@@H]1C(=O)C(C(N)=O)=C(O)[C@@]2(O)C(=O)C3=C(O)c4c(O)ccc(Cl)c4[C@@H](O)[C@H]3C[C@@H]12`, for which the outcome in [1] and in assay [13] was inactive. Also, the Potency entry in assay [2], in [3], in [4] and in [5] was “inactive” throughout.
For the compound `O=C(CCCN1CCC(O)(c2cccc(C(F)(F)F)c2)CC1)c1ccc(F)cc1`, in [1], the result was inactive. Besides, the Potency result in [2], in assay [4], in assay [6] and in assay [7] was “inactive” in each case. Moreover, the max response in assay [11] is -8.14%.
